Results filed as inconclusive are left out. Calls of active or inactive are those of the source. Calls follow the shape of the dose curve; as a rule, active = well fitted curve in the direction sought with a large enough effect; inconclusive = small, poorly fitted or top-dose-only effect, or another doubt; inactive = no such curve, though single readings can be large; an effect the other way counts as inactive or inconclusive.
How the values were obtained:
[1] = target: Phospholipid hydroperoxide glutathione peroxidase GPX4 (Homo sapiens) (UniProt P36969); test: Primary qHTS Assay for Inhibitors of Recombinant Selenoprotein Glutathione Peroxidase 4 (GPX4) (AID 1845192); also: nearly all actives have a fitted effect of over 65% in size; as to activity change, negative = inhibition: series mostly up to about 50 µM; % is scaled to controls: 0 for no effect and ±100 for the full control effect
Sequence of Phospholipid hydroperoxide glutathione peroxidase GPX4 (Homo sapiens) (P36969 whole entry, looked up): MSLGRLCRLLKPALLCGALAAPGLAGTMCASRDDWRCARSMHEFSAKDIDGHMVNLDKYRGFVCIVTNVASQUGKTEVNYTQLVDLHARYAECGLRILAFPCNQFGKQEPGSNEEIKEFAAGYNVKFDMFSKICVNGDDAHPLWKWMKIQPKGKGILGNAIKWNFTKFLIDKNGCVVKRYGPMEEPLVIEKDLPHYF
Outline: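 GR-coupled assay: recombinant GPX4 preincubated 30 min with compound at room temperature; final 200 nM GPX4, 1 mM GSH, 0.5 mM cumene hydroperoxide, 0.5 mM NADPH, 100 nM GR, 0.01% BSA, pH 7.5 Tris. NADPH fluorescence (340/450 nm) read at 0 and 15 min.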

[2] = target: Luciferin 4-monooxygenase (Photinus pyralis) (UniProt P08659); test: Primary firefly luciferase (FLuc) qHTS assay for identification of artifact compounds. (AID 1845220); also: nearly all actives have a fitted effect of over 60% in size;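 as to activity change, negative = inhibition: series mostly up to about 54 µM; plate controls were DMSO vehicle for no effect and no enzyme for full effect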
Outline: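 Enzymatic FLuc inhibition assay: compounds pre-exposed to luciferin/ATP (10 uM each) for 15 min, then purified P. pyralis enzyme at 10 nM added. Read-out: luminescence at 5 min.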

[3] = system: Nanoluciferase (engineered Oplophorus gracilirostris luciferase); test: Primary Nanoluciferase (NLuc) qHTS assay for identification of artifact compounds. (AID 1845222); also: potency is read from the fitted curve at half-maximal effect;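 as to activity, negative = inhibition: NLuc secreted into diluted conditioned medium of S16 cells; series mostly up to about 54 µM; 0% = DMSO and -100% = no enzyme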
Outline: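 S16 cell supernatant NLuc, 1:55; cpds qHTS; 15 min RT dark; Nano-Glo substrate 1:100, 5 min; luminescence; Hill fit of % inhibition.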

[4] = Primary redox qHTS assay for identification of artifact compounds. (AID 1845223);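 also: 0% = DMSO and 100% = reference compound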
Outline: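 Amplex Red (25 uM) and HRP (250 mU/mL) in HBSS, with compounds for 15 min, then 250 uM DTT for 30 min, room temperature, dark. Fluorescence 525/598 nm read; normalized to DMSO and 10 uM DA3003; Hill fit.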

[5] = Primary fluorescence-based thiol-reactive (MSTI) qHTS assay for identification of artifact compounds. (AID 1845221); also: nearly all actives have a fitted effect of over 65% in size; also: potency is read from the fitted curve at half-maximal effect;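 as to activity change, negative = thiol reactive: series mostly up to about 54 µM; thiol-reactive compounds lower the probe fluorescence signal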
Outline: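 Thiol-reactive compounds detected by quenching of 4 uM MSTI fluorescence (525/598 nm) after 1 h room-temperature dark incubation in PBS pH 7.4, 2% DMSO. qHTS titration; percent inhibition Hill-fitted against Acetyl-MSTI/MSTI controls.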

C=C[C@H]1[C@H](O[C@@H]2O[C@H](CO)[C@@H](O)[C@H](O)[C@H]2O)OC=C(C(=O)OC)[C@H]1CCO
inactive: Potency [1] | Potency [2] | Potency [3] | Potency [4]

CC1(C)C2CCC1(C)C(OC(=O)C(O)(CC(=O)O)CC(=O)O)C2 (configuration not stated)
inactive: Potency [1] | Potency [3] | Potency [4]

COc1c2c(c(C)c3c1C(=O)OC3)OC1(C)CC(O)C34OC(OC)(CCC3(C)C1C2)OC4(C)CO (configuration not stated)
inactive: Potency [1] | Potency [2] | Potency [3]

C[C@H]1[C@@H](O)[C@H](O)C2[C@]3(C)C([C@@H](O)[C@H]4OC(=O)[C@@H]1[C@@]24C)[C@](C)(O)C=C[C@H]3O[C@@H]1O[C@H](CO)[C@@H](O)[C@H](O)[C@H]1O (some centres not stated)
inactive: Potency [1] | Potency [2] | Potency [3] | Potency [4]

COc1cc(/C=C/c2ccccc2)c(C(=O)O)c(O)c1CC=C(C)C
active: Potency [3] 13.2 µM
inactive: Potency [1] | Potency [2] | Potency [4]

OC[C@H]1O[C@@H](Oc2cc(O)cc(-c3cc4ccc(O[C@@H]5O[C@H](CO)[C@@H](O)[C@H](O)[C@H]5O)cc4o3)c2)[C@H](O)[C@@H](O)[C@@H]1O
inactive: Potency [1] | Potency [2] | Potency [3] | Potency [4]
active: Potency [5] 10.3 µM

CC(=O)Nc1cccc2c1c(Sc1ccc(Cl)cc1)c(C)n2CC(=O)O
active: Potency [3] 10.7 µM
inactive: Potency [1] | Potency [2] | Potency [4]

O=C(C[C@@H]1C(C(=O)O)=CO[C@@H](O[C@@H]2O[C@H](CO)[C@@H](O)[C@H](O)[C@H]2O)/C1=C\CO)OCCc1ccc(O)c(O)c1
inactive: Potency [1] | Potency [2] | Potency [3] | Potency [4]

COc1ccnc2[nH]cc(C(=O)C(=O)N3CCN(C(=O)c4ccccc4)CC3C)c12 (configuration not stated)
inactive: Potency [1] | Potency [2] | Potency [5] | Potency [3] | Potency [4]

CCc1cccc2c3c([nH]c12)[C@@](CC)(CC(=O)O)OCC3
inactive: Potency [1] | Potency [2] | Potency [3] | Potency [4]

CCCSc1nc(NC2CC2c2ccc(F)c(F)c2)c2nnn(C3CC(OCCO)C(O)C3O)c2n1 (configuration not stated)
inactive: Potency [1] | Potency [2] | Potency [5] | Potency [3] | Potency [4]

O=C(O)c1cccc(CN2C(=O)/C(=C(\c3ccccc3)c3ccc(Cl)cc3)c3ccccc32)c1
inactive: Potency [2] | Potency [3]

C[C@H]1[C@H](C)C[C@@H](C(=O)O)C2CC[C@]3(C)C(=CC[C@@H]4[C@@]5(C)CC[C@H](O)C(C)(C)[C@@H]5CC[C@]43C)[C@@H]21 (some centres not stated)
inactive: Potency [1] | Potency [2] | Potency [5] | Potency [3] | Potency [4]

N#Cc1cccc(-c2c[nH]c3ncnc(N4CCOCC4)c23)c1
inactive: Potency [1] | Potency [2] | Potency [5] | Potency [3] | Potency [4]

CC(C)C[C@H](NC(=O)[C@@H]1O[C@H]1C(=O)O)C(=O)NCCCCN=C(N)N
inactive: Potency [1] | Potency [2] | Potency [5] | Potency [3] | Potency [4]

CN(C)CCC[C@]1(c2ccc(F)cc2)OCc2cc(C#N)ccc21
inactive: Potency [1] | Potency [2] | Potency [5] | Potency [3] | Potency [4]

CC1C2=CC(=O)OC2(O)CC2C1C(O)CC1C(C)(CO)CCCC21C (configuration not stated)
inactive: Potency [1] | Potency [2] | Potency [5] | Potency [3] | Potency [4]

CC1(C)CCC2(C(=O)O)CCC3(C)C(=CCC4C5(C)CCC(O)C(C)(CO)C5C(O)CC43C)C2C1 (configuration not stated)
inactive: Potency [1] | Potency [2] | Potency [3] | Potency [4]

COC(O)(CC(C)C)C1Oc2cc(C)[nH]c(=O)c2O1 (configuration not stated)
inactive: Potency [1] | Potency [5] | Potency [3] | Potency [4]

CC1OC(O[C@@H]2[C@H](O)[C@@H](OC3OC(CO)C(O)C(O)C3O)[C@H](OC(=O)[C@]34CCC(C)(C)C[C@H]3C3=CCC5[C@@]6(C)CC[C@H](O[C@@H]7O[C@H](C(=O)O)[C@@H](O)[C@H](O[C@@H]8OC[C@@H](O)[C@H](O)[C@H]8O)[C@H]7O[C@@H]7O[C@H](CO)[C@H](O)[C@H](O)[C@H]7O)[C@@](C)(C=O)C6CC[C@@]5(C)[C@]3(C)C[C@H]4O)O[C@@H]2C)C(O)C(O)C1OC1OCC(O)C(O)C1O (some centres not stated)
inactive: Potency [1] | activity change, negative = inhibition [2] 1.16% [at 6.45 µM] | activity change, negative = thiol reactive [5] 299% [at 6.41 µM] | activity, negative = inhibition [3] 0% [at 6.45 µM] | redox activity (% of DA3003) [4] -1.5% [at 6.41 µM]

COC(=O)C1C(O)CCC2CN3CCc4c([nH]c5ccccc45)C3CC21 (configuration not stated)
inactive: Potency [1] | Potency [2] | Potency [3]

COCC1OC(OC(C)(C)C2CCC3(C)C=C(C4CCC5C4(C)CC(O)C4OC(C(C)(C)O)CCC45C)CCC3O2)C(NC(C)=O)C(O)C1O (configuration not stated)
inactive: Potency [1] | Potency [2] | Potency [3] | Potency [4]

CC(=O)OCC1=C[C@@H]2OC(=O)C3=CO[C@@H](O[C@@H]4O[C@H](CO)[C@@H](O)[C@H](O)[C@H]4O)[C@H]1[C@@H]32
inactive: Potency [1] | Potency [2] | Potency [5] | Potency [3] | Potency [4]

CC(C)(O)C1CC=C(C(=O)OC[C@H]2O[C@@H](Oc3cc(C(=O)O)cc(O)c3O)[C@H](O)[C@@H](O)[C@@H]2O)CC1 (some centres not stated)
active: Potency [5] 5.19 µM
inactive: Potency [1] | Potency [2] | Potency [3] | Potency [4]

CC1(C)CC[C@]2(C(=O)O)CC[C@]3(C)C(=CCC4[C@@]5(C)CC[C@H](O)C(C)(C)C5CC[C@]43C)C2C1 (some centres not stated)
inactive: Potency [1] | Potency [2] | Potency [5] | Potency [3] | Potency [4]

CCCCS(=O)(=O)NC(Cc1ccc(OCCCCC2CCNCC2)cc1)C(=O)O (configuration not stated)
inactive: Potency [2] | Potency [5] | Potency [3] | Potency [4]

C[C@]12CCC[C@](C)(C(=O)O)C1[C@@H](O)[C@@H](O)C13CC(CCC12)C(CO)(O[C@@H]1O[C@H](CO)[C@@H](O)[C@H](O)[C@H]1O)C3 (some centres not stated)
inactive: Potency [1] | Potency [2] | Potency [3] | Potency [4]

C=Cc1cc2oc(-c3ccc(O)c(F)c3)nc2cc1O
inactive: Potency [3] | Potency [4]
